For 13 compounds, Potency and activity change, negative = inhibition results are on record in PubChem BioAssay AID1508636 (National Center for Advancing Translational Sciences (NCATS), 2021).

Each structure is given as a SMILES string. Inconclusive results are not listed. Unmarked numbers belong to inactive results. Activity calls are given as the source filed them. Calls follow the shape of the dose curve; as a rule, active = well fitted inhibition curve with a large enough effect; inconclusive = small, poorly fitted or top-dose-only effect; inactive = flat fitted curve, though single readings scatter. *1 amine or outer side, *2 acyl side, *3 side chain or, on linkers, in order; H or OH if unused. Where a SMILES comes first, the peptide text is derived from it. Bridges are numbered along the chain shown (N, C = ends). Roman numbers before positions name the chains, in order. [ ]: non-standard residue; d: D form. ξ: configuration not given here. Actinocin(9to1) = Cc1c2oc3c(C)ccc(C(=O)[*:1])c3nc-2c(C(=O)[*:2])c(N)c1=O; ξNMeV = CNC(C(=O)O)C(C)C; ξV = CC(C)C(N)C(=O)O; Sar = CNCC(=O)O

The assay concerns the target ATP-dependent translocase ABCB1 (Homo sapiens) (UniProt P08183). Kind of assay: qHTS for characterization and localization of zebrafish homologs of the human ABCB1 multidrug transporter: P-gp overexpressing MDR-19 cells. Put shortly: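 Empty-vector, P-gp-overexpressing MDR-19 and zebrafish abcb4- or abcb5-transfected cells were exposed to ~90 P-gp substrates at varying concentrations for 72 h at 37C. Viability was read by CellTiter-Glo luminescence; cytotoxic meant inhibitory curve class, >50% maximal response and AC50 < 10 uM.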

Chain of ATP-dependent translocase ABCB1 (Homo sapiens) (P08183 whole entry, looked up): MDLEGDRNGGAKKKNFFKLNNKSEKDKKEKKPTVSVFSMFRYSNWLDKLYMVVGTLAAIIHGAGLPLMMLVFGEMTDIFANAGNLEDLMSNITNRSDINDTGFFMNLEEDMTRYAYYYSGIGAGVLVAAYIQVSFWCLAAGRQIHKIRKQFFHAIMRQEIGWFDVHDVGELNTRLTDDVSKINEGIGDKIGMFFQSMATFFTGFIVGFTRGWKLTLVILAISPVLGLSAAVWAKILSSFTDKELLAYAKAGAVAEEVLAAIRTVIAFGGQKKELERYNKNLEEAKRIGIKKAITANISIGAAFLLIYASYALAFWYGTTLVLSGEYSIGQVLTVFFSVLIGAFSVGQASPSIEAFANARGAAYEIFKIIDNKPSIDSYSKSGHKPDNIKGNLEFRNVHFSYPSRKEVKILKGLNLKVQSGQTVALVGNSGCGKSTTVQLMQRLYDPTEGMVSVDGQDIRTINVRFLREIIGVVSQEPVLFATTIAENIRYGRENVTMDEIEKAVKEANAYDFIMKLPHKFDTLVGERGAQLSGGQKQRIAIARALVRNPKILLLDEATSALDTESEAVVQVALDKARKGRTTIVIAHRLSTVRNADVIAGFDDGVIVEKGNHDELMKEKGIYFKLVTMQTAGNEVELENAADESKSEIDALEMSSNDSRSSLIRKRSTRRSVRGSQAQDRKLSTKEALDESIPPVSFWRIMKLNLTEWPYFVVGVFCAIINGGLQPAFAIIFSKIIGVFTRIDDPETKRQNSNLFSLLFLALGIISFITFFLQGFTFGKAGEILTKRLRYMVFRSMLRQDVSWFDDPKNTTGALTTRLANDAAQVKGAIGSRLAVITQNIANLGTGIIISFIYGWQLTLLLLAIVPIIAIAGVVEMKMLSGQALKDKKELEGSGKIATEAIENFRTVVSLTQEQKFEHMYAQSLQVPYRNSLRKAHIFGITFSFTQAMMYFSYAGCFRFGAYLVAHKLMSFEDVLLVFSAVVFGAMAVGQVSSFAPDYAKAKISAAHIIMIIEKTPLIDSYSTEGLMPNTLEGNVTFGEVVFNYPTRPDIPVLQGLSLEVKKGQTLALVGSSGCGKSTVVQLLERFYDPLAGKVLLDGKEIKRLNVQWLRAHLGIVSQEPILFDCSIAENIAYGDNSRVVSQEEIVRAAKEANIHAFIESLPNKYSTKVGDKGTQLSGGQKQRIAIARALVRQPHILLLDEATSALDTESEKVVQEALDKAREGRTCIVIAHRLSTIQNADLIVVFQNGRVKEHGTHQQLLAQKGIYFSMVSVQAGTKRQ

On to `C[C@@]12O[C@@H](C[C@]1(O)CO)n1c3ccccc3c3c4c(c5c6ccccc6n2c5c31)CNC4=O`, for which the Potency is 8.33 µM (active). On the same count and under the same terms, the value for `CCc1cccc(CC)c1NC(=O)N1Cc2[nH]nc(NC(=O)c3ccc(N4CCN(C)CC4)cc3)c2C1` was “inactive”; that for `CC(C)C[C@H](NC(=O)[C@@H](NC(=O)c1cccc(-c2ccccc2)n1)[C@@H](C)O)B(O)O` was 0.372 µM (active). Same read-out and setting: the result for `CC(C)C[C@H](NC(=O)[C@H](CCc1ccccc1)NC(=O)CN1CCOCC1)C(=O)N[C@@H](Cc1ccccc1)C(=O)N[C@@H](CC(C)C)C(=O)[C@@]1(C)CO1` reads 0.743 µM (active); that for `COc1cc(N2CCC(O)CC2)ccc1Nc1nc(Nc2ccccc2S(=O)(=O)C(C)C)c2[nH]cnc2n1`, “inactive”; that for `CC[C@@H]1C(=O)N(C)c2cnc(Nc3ccc(C(=O)NC4CCC(N5CCN(CC6CC6)CC5)CC4)cc3OC)nc2N1C(C)C` (stereo partly drawn), 2.35 µM (active). In the case of `Cc1c2oc3c(C)ccc(C(=O)N[C@@H]4C(=O)NC(C(C)C)C(=O)N5CCC[C@H]5C(=O)N(C)CC(=O)N(C)C(C(C)C)C(=O)O[C@@H]4C)c3nc-2c(C(=O)N[C@@H]2C(=O)NC(C(C)C)C(=O)N3CCC[C@H]3C(=O)N(C)CC(=O)N(C)C(C(C)C)C(=O)O[C@@H]2C)c(N)c1=O` (stereo partly drawn) (I: T[ξV]P[Sar][ξNMeV] / II: T[ξV]P[Sar][ξNMeV]; ester I:1-I:C, II:1-II:C; linker I:N-II:N via Actinocin(9to1)), the Potency was 0.469 µM (active). As for `COc1ccc(CC2C(=O)NC(C)C(=O)N(C)C3Cc4ccc(cc4)Oc4cc(ccc4OC4OC(CO)C(O)C(O)C4O)CC(C(=O)NC(C)C(=O)NC(C)C(=O)N2C)N(C)C3=O)cc1` (stereo not drawn), the Potency result was “inactive”. In the case of `C=C1CO[C@@]2(O[C@H]3CC4C5CC=C6C[C@@H](O)C[C@@H](O[C@@H]7OC[C@H](O)[C@H](O[C@@H]8OC[C@@H](O)[C@H](O)[C@H]8O)[C@H]7O[C@@H]7O[C@@H](C)[C@H](OC(C)=O)[C@@H](OC(C)=O)[C@H]7OC(C)=O)[C@]6(C)C5CC[C@]4(C)[C@@H]3[C@@H]2C)[C@@H](O)[C@H]1OC1OC(C)C(O)C(O)C1O` (stereo partly drawn), the activity change, negative = inhibition is 3.31% [at 8.96 µM]. In the case of `CC(C)(C)c1cnc(CSc2cnc(NC(=O)C3CCNCC3)s2)o1`, the Potency was 24.1 µM (active).

Take `CO[C@H]1/C=C/C=C/C=C/C[C@H](OC(=O)[C@@H](C)NC(=O)C2CCCCC2)[C@H](C)[C@@H](O)/C(C)=C/CCc2cc(O)cc(c2)NC(=O)C1`: the Potency entry is “inactive”.

On to `CC1(C)CC(NC(=O)C(=O)Nc2ccc(Br)cc2)CC(C)(C)N1`, for which the Potency entry is “inactive”.

For the compound `COc1cc(C(=O)NC2CCN(C)CC2)ccc1Nc1ncc2c(n1)N(C1CCCC1)CC(F)(F)C(=O)N2C`, the Potency was 3.32 µM (active).
